Source: the supplement of paper PMC10338343
± gives the standard deviation.

What was measured:
[1] = system: MILI (PIWIL2) piRISC loaded with L1MC piRNA (26 nt); assay: pre-steady-state target cleavage rate (min^-1); guide: L1MC piRNA 5'p-UAACUAAAUACUAUGCAAGCUGUAGG; higher = faster piRNA-guided slicing of the target;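 further: 1 nM active piRISC with 0.1 nM target library at 33 °C single turnover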
Method in brief: (§1)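 The pre-steady-state cleavage rate was derived from a burst-and-steady-state fit of Cleave-'n-Seq data. For these assays, 1 nM active affinity-purified piRISC loaded with a single synthetic guide was mixed with […] a transcribed, DNA-blocked target RNA library in HEPES–potassium acetate buffer at 33 °C, with or without 500 nM GTSF1 partner protein, for 0–8 or 0–960 min. Sequencing counts of uncleaved targets were normalised to depth and to weakly complementary targets, and k3 was capped at 0.0001 min^-1 after three trials were pooled.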

[2] = system: EfPiwi piRISC loaded with L1MC piRNA (26 nt); assay: pre-steady-state target cleavage rate (min^-1); auxiliary factor: 500 nM Ephydatia muelleri Gtsf1; guide: L1MC piRNA 5'p-UAACUAAAUACUAUGCAAGCUGUAGG; MIWI and MILI are mouse PIWI proteins and EfPiwi is from a freshwater sponge; tags in brackets are library labels; higher = faster piRNA-guided slicing of the target
Method in brief: as §1

[3] = auxiliary factor: 500 nM mouse GTSF1
[4] = auxiliary factor: none (no GTSF1)

Sequence: UCCUGCUACAGCUUGCAUAGUAAUUACAAA
- pre-steady-state target cleavage rate [1, 3]: 0.0901 ± 0.029
- pre-steady-state target cleavage rate [2]: 0.00259 ± 0.0018

Sequence: UCCUCCUACAGCUUGCAGUAGUAUUUAGUUA
- pre-steady-state target cleavage rate [1, 3]: 0.0101 ± 0.0053
- pre-steady-state target cleavage rate [2]: 0.00539 ± 0.0033

Sequence: UCCUCCUACAGCUUGCAUACUAUUUUGUUA
- pre-steady-state target cleavage rate [1, 3]: 0.0272 ± 0.0077
- pre-steady-state target cleavage rate [2]: 0.00468 ± 0.0034

Sequence: UCCUGCUACAGCUUGCAUAGUAUUUUCUUA
- pre-steady-state target cleavage rate [1, 3]: 0.0484 ± 0.01
- pre-steady-state target cleavage rate [2]: 0.00359 ± 0.002

Sequence: UCCUCCUACAGCUUGCAUAGUUUUUAGUAA
- pre-steady-state target cleavage rate [1, 3]: 0.0743 ± 0.015
- pre-steady-state target cleavage rate [2]: 0.005 ± 0.0022

Sequence: UCCUGGAACAGCUUGCAUAGUUUUUAGUAA
- pre-steady-state target cleavage rate [1, 3]: 0.0664 ± 0.015
- pre-steady-state target cleavage rate [2]: 0.00724 ± 0.0029

Sequence: UCCUCCUACAGCUUGGAUACUAUUUAGUUA
- pre-steady-state target cleavage rate [1, 3]: 0.0539 ± 0.0095
- pre-steady-state target cleavage rate [2]: 0.0118 ± 0.0031

Sequence: UCCUGGAACAGCAAGCAUAGUAUUUAGAAA
- pre-steady-state target cleavage rate [1, 3]: 0.162 ± 0.025
- pre-steady-state target cleavage rate [2]: 0.00309 ± 0.002

Sequence: UCCUGGAUGUCGAACCAUAGUAUUUAGGUA
- pre-steady-state target cleavage rate [1, 4]: < 0.0001
- pre-steady-state target cleavage rate [2]: < 0.0001

Sequence: UCCUCCUACAGCUUGCAUAGAUUUAGUUA
- pre-steady-state target cleavage rate [1, 3]: 0.00908 ± 0.0047
- pre-steady-state target cleavage rate [2]: 0.00442 ± 0.0029

Sequence: UCCUCCUACACCUUGCAUAGUAUUUACUUA
- pre-steady-state target cleavage rate [1, 3]: 0.128 ± 0.038
- pre-steady-state target cleavage rate [2]: 0.00326 ± 0.0032

Sequence: UCCUGGAUCAGCUUGCAUAGUUAAUAGUUA
- pre-steady-state target cleavage rate [1, 3]: 0.017 ± 0.0066
- pre-steady-state target cleavage rate [2]: 0.00344 ± 0.003

Sequence: UCCUGCUACAGCAUCCAUAGUAUUUAGUUA
- pre-steady-state target cleavage rate [1, 3]: 0.195 ± 0.047
- pre-steady-state target cleavage rate [2]: 0.00233 ± 0.0017

Sequence: UCCUGCUACAGCUUGCAUAGUAUUAUGAAA
- pre-steady-state target cleavage rate [1, 3]: 0.0843 ± 0.025
- pre-steady-state target cleavage rate [2]: 0.00355 ± 0.0023

Sequence: UCCUGCUACUGCUUGCAUAGUAUUUAGAAA
- pre-steady-state target cleavage rate [1, 3]: 0.0315 ± 0.0099
- pre-steady-state target cleavage rate [2]: 0.00545 ± 0.0023

Sequence: UCCUGGAACAGCUUGGAUAGUAUUAAGUUA
- pre-steady-state target cleavage rate [1, 3]: 0.186 ± 0.033
- pre-steady-state target cleavage rate [2]: 0.00405 ± 0.0034

Sequence: UCCUGCUACAGCUUGCAUAGUAAAAAGUUA
- pre-steady-state target cleavage rate [1, 3]: 0.214 ± 0.036
- pre-steady-state target cleavage rate [2]: 0.00305 ± 0.0016

Sequence: UCCUGCUACAGCUUGCAUUGUAUUUACAAA
- pre-steady-state target cleavage rate [1, 3]: 0.0245 ± 0.01
- pre-steady-state target cleavage rate [2]: 0.00313 ± 0.0028

Sequence: UCCUGGAUCAGCUUGCAUAGUAAUUUGUUA
- pre-steady-state target cleavage rate [1, 3]: 0.114 ± 0.025
- pre-steady-state target cleavage rate [2]: 0.00366 ± 0.002

Sequence: UCCUGCUACAGCUUCCAUAGUAUUUAGUUA
- pre-steady-state target cleavage rate [1, 3]: 0.0846 ± 0.028
- pre-steady-state target cleavage rate [2]: 0.00342 ± 0.0012

Sequence: UCCUGGAACACCUUGCAUAGUAUUAAGUUA
- pre-steady-state target cleavage rate [1, 3]: 0.189 ± 0.034
- pre-steady-state target cleavage rate [2]: 0.00303 ± 0.0027

Sequence: UCCUGCUACAGCUAGCAUAGUAUUUAGUAA
- pre-steady-state target cleavage rate [1, 3]: 0.212 ± 0.019
- pre-steady-state target cleavage rate [2]: 0.00623 ± 0.002

Sequence: UCCUGGAUGAGCUUCCAUAGUAUUUAGUUA
- pre-steady-state target cleavage rate [1, 3]: 0.0222 ± 0.011
- pre-steady-state target cleavage rate [2]: 0.00346 ± 0.0018

Sequence: UCCUGGAUGUCCUUGCAUAGUAUUUAGAAA
- pre-steady-state target cleavage rate [1, 3]: 0.0838 ± 0.021
- pre-steady-state target cleavage rate [2]: 0.00278 ± 0.0022

Sequence: UCCUGGAUCAGGUUGCAUAGUAUUUAGAUA
- pre-steady-state target cleavage rate [1, 3]: 0.1 ± 0.023
- pre-steady-state target cleavage rate [2]: 0.00381 ± 0.0026

Sequence: UCCUCCUACAGCUUGCUUAGUAUUUACAAA
- pre-steady-state target cleavage rate [1, 3]: 0.0922 ± 0.021
- pre-steady-state target cleavage rate [2]: 0.00329 ± 0.003

Sequence: UCCUCCUACAGCUUGCAUAGUAUUAUCUAA
- pre-steady-state target cleavage rate [1, 3]: 0.187 ± 0.045
- pre-steady-state target cleavage rate [2]: 0.00413 ± 0.0033

Sequence: UCCUCCUACAGCUUGCUAUAGUAUUUAGUUA
- pre-steady-state target cleavage rate [1, 3]: 0.0206 ± 0.0064
- pre-steady-state target cleavage rate [2]: 0.00859 ± 0.0032

Sequence: UCCUGGUACAGCUUGCAUAGUAUAAAGUAA
- pre-steady-state target cleavage rate [1, 3]: 0.0705 ± 0.02
- pre-steady-state target cleavage rate [2]: 0.00243 ± 0.0022

Sequence: UCCUGCAACAGCUUGCAUAGUAUUUUGUUA
- pre-steady-state target cleavage rate [1, 3]: 0.179 ± 0.023
- pre-steady-state target cleavage rate [2]: 0.00469 ± 0.0013

Sequence: UCCUGCUACAGCUUGCAUAUAUUUAGUUA
- pre-steady-state target cleavage rate [1, 3]: 0.046 ± 0.011
- pre-steady-state target cleavage rate [2]: 0.00528 ± 0.0031

Sequence: UCCUCCUACAGCUUGCAUUGUAUUUAGAAA
- pre-steady-state target cleavage rate [1, 3]: 0.0778 ± 0.019
- pre-steady-state target cleavage rate [2]: 0.00363 ± 0.0015

Sequence: UCCUGGAUGAGCUUGCAUAGAAUUUAGUAA
- pre-steady-state target cleavage rate [1, 3]: 0.0264 ± 0.011
- pre-steady-state target cleavage rate [2]: 0.00272 ± 0.0027

Sequence: UCCUGGAUGUGCUUGCAUAGUAUUUACAAA
- pre-steady-state target cleavage rate [1, 3]: 0.00913 ± 0.0046
- pre-steady-state target cleavage rate [2]: 0.00369 ± 0.0033

Sequence: UCCUGGAUGUGCUUGCAUAUUAUUUAGUUA
- pre-steady-state target cleavage rate [1, 3]: 0.0346 ± 0.0073
- pre-steady-state target cleavage rate [2]: 0.00647 ± 0.0022

Sequence: UCCUGGAUGUCGAACGAUAGUGAUUUAGUUA
- pre-steady-state target cleavage rate [1, 4]: < 0.0001
- pre-steady-state target cleavage rate [2]: < 0.0001

Sequence: UCCUGGAAGAGCUUCCAUAGUAUUUAGUUA
- pre-steady-state target cleavage rate [1, 3]: 0.297 ± 0.085
- pre-steady-state target cleavage rate [2]: 0.00329 ± 0.0011

Sequence: UCCUGCUACAGCUUGCUUAGUAUUUUGUUA
- pre-steady-state target cleavage rate [1, 3]: 0.156 ± 0.027
- pre-steady-state target cleavage rate [2]: 0.0127 ± 0.004

Sequence: UCCUCCUACAGCUUGCAUACUAUUUAGAAA
- pre-steady-state target cleavage rate [1, 3]: 0.136 ± 0.043
- pre-steady-state target cleavage rate [2]: 0.00366 ± 0.0019

Sequence: UCCUGCUUCAGCUUGCAUAGUAUUUACAAA
- pre-steady-state target cleavage rate [1, 3]: 0.212 ± 0.047
- pre-steady-state target cleavage rate [2]: 0.00462 ± 0.0025

Sequence: UCCUGCUACAGCUUGCAUAGUAUUUAGAUA
- pre-steady-state target cleavage rate [1, 3]: 0.15 ± 0.029
- pre-steady-state target cleavage rate [2]: 0.00539 ± 0.0023

Sequence: UCCUCCUACAGCUUGCAUAGUAAAUAGUAA
- pre-steady-state target cleavage rate [1, 3]: 0.119 ± 0.025
- pre-steady-state target cleavage rate [2]: 0.00375 ± 0.0025

Sequence: UCCUGGAUGUGGAUGCAUAGUAUUUAGAAA
- pre-steady-state target cleavage rate [1, 3]: 0.013 ± 0.0055
- pre-steady-state target cleavage rate [2]: 0.00388 ± 0.0027

Sequence: UCCUGGAACAGCUUGCAUAAUAUUUAGUUA
- pre-steady-state target cleavage rate [1, 3]: 0.298 ± 0.028
- pre-steady-state target cleavage rate [2]: 0.00487 ± 0.0024

Sequence: UCCUCCUACAGGUUGCAUAGUAUUUAGAAA
- pre-steady-state target cleavage rate [1, 3]: 0.12 ± 0.023
- pre-steady-state target cleavage rate [2]: 0.00461 ± 0.0014

Sequence: UCCUGCUACAGCUUGCAUUAGUAUUUAGUUA
- pre-steady-state target cleavage rate [1, 3]: 0.017 ± 0.007
- pre-steady-state target cleavage rate [2]: 0.00378 ± 0.003

Sequence: UCCUGCUACUGCUUGCAUAGUAUUUAGAUA
- pre-steady-state target cleavage rate [1, 3]: 0.0911 ± 0.022
- pre-steady-state target cleavage rate [2]: 0.00383 ± 0.0018

Sequence: UCCUGGAACAGCUUGCAUAGUAUUUUGAAA
- pre-steady-state target cleavage rate [1, 3]: 0.0888 ± 0.027
- pre-steady-state target cleavage rate [2]: 0.00294 ± 0.0022

Sequence: UCCUGCUACAGCUUGCAUAGUAAUUACUUA
- pre-steady-state target cleavage rate [1, 3]: 0.057 ± 0.017
- pre-steady-state target cleavage rate [2]: 0.0026 ± 0.0026

Sequence: UCCUGGAACAGCUUGCAUAGUAAAUAGAAA
- pre-steady-state target cleavage rate [1, 3]: 0.0493 ± 0.016
- pre-steady-state target cleavage rate [2]: 0.00337 ± 0.0028

Sequence: UCCUCCUACAGGAUGCAUAGUAUUUAGAAA
- pre-steady-state target cleavage rate [1, 3]: 0.0838 ± 0.015
- pre-steady-state target cleavage rate [2]: 0.00396 ± 0.0014

Sequence: UCCUCCUACUGCUUGCAUAGUAUUUACUUA
- pre-steady-state target cleavage rate [1, 3]: 0.0701 ± 0.013
- pre-steady-state target cleavage rate [2]: 0.00299 ± 0.0029

Sequence: UCCUCCUACAGCUUGCAAUCUAUUUAGUUA
- pre-steady-state target cleavage rate [1, 3]: 0.0266 ± 0.0058
- pre-steady-state target cleavage rate [2]: 0.00376 ± 0.0036

Sequence: UCCUGGUACAGCUUGCAUAGUAUUUUGAUA
- pre-steady-state target cleavage rate [1, 3]: 0.0966 ± 0.025
- pre-steady-state target cleavage rate [2]: 0.00381 ± 0.0026

Sequence: UCCUGCUACAGCUUGCAUAGUAUAUACAAA
- pre-steady-state target cleavage rate [1, 3]: 0.0701 ± 0.019
- pre-steady-state target cleavage rate [2]: 0.00238 ± 0.0022

Sequence: UCCUCCUACUGCUUGCAUAGUAUUUAGAAA
- pre-steady-state target cleavage rate [1, 3]: 0.0658 ± 0.017
- pre-steady-state target cleavage rate [2]: 0.00462 ± 0.0021

Sequence: UCCUGGAUGUGCUUGCAUAGUAUUUAGCUUA
- pre-steady-state target cleavage rate [1, 3]: 0.113 ± 0.028
- pre-steady-state target cleavage rate [2]: 0.00517 ± 0.003

Sequence: UCCUCCUACAGCUUGCAUAUUAUUUAGUUA
- pre-steady-state target cleavage rate [1, 3]: 0.0824 ± 0.011
- pre-steady-state target cleavage rate [2]: 0.0783 ± 0.025

Sequence: UCCUCCUACAGCAAGCAUAGUAUUUAGAAA
- pre-steady-state target cleavage rate [1, 3]: 0.217 ± 0.035
- pre-steady-state target cleavage rate [2]: 0.00443 ± 0.0036

Sequence: UCCUCCUACAGCUUGCAUUGUAUUAAGUUA
- pre-steady-state target cleavage rate [1, 3]: 0.132 ± 0.023
- pre-steady-state target cleavage rate [2]: 0.00681 ± 0.0032
